Results: PubChem BioAssay (NCATS)
Several values for one entry are separate records, joined by “and”; a condition that tells them apart may be missing. Equal entries are not always repeated. Results filed as inconclusive are left out. Activity calls are given as the source filed them. Unless noted, calls come from the whole dose curve; as a rule, active = well fitted curve in the direction sought with a large enough effect; inconclusive = small, poorly fitted or top-dose-only effect, or another doubt; inactive = no such curve, though single readings can be large or run the other way.

Experiments:
[1] = molecular target: T1, Hexokinase-4 (Homo sapiens) + Glucokinase regulatory protein (Homo sapiens) (UniProt P35557+Q14397); assay: qHTS assay for inhibitors of recombinant human GCK-GKRP interaction: Diaphorase-coupled assay (AID 743205); conditions: G6PDH/diaphorase resorufin fluorescence; series mostly up to 57.5 µM
T1 sequence (P35557 whole entry, looked up): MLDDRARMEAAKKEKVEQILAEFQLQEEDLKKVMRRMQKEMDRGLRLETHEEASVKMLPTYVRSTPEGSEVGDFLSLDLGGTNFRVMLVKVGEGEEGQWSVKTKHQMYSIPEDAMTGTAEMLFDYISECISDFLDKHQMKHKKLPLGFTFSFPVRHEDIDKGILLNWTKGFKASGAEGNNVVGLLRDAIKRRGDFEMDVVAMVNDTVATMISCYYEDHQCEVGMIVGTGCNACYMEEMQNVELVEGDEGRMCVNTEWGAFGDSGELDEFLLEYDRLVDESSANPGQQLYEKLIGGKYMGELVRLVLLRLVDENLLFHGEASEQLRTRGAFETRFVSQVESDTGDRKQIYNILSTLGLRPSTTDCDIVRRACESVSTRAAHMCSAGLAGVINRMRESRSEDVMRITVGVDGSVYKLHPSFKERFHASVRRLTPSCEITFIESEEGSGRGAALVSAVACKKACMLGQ
T1 sequence (Q14397 whole entry, looked up): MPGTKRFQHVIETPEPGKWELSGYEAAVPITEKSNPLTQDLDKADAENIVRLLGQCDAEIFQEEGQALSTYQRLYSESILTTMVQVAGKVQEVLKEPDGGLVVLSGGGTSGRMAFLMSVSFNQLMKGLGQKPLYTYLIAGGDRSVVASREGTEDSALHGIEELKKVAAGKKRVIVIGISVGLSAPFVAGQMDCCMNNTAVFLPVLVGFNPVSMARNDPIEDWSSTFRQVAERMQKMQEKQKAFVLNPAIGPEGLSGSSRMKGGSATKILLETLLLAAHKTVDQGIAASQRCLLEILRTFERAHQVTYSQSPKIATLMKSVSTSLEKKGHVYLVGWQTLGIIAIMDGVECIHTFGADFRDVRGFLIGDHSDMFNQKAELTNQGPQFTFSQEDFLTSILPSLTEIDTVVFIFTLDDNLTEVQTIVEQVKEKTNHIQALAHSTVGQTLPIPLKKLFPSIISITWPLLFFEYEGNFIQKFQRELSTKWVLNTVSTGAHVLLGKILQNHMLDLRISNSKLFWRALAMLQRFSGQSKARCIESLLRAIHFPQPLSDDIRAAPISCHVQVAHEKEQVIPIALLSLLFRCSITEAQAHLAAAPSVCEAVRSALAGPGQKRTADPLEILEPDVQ
How it was run: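 GST-GCK (10 nM) with FLAG-GKRP (10 nM), 5 mM glucose and 0.4 mM ATP in pH 7.6 Hepes; compounds preincubated 20 min with substrate. G6PDH/diaphorase coupling converts resazurin to resorufin, read kinetically (ex 525/em 590 nm) for 30 min.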

[2] = molecular target: T1, Hexokinase-4 (Homo sapiens) + Glucokinase regulatory protein (Homo sapiens); assay: qHTS assay for inhibitors of recombinant human GCK-GKRP interaction: ADP-Glo assay (AID 743206); conditions: ADP-Glo luminescence, 60 min, 0% = vehicle-only wells with enzyme present; series mostly up to 76.9 µM;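 note: plate controls were DMSO plus enzyme for no effect and no enzyme for full effect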
How it was run: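 Pin-transferred compounds meet a 15 nM GST-GCK/15 nM FLAG-GKRP/2 uM S6P mix (dispense concentrations). ATP is then added to 0.4 mM final with 5 mM glucose, and the reaction runs 60 min at room temperature. ADP is quantified luminescently.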

[3] = molecular target: T1, Hexokinase-4 (Homo sapiens) + Glucokinase regulatory protein (Homo sapiens); assay: qHTS assay for inhibitors of recombinant human GCK-GKRP interaction: HTRF assay (AID 743207); conditions: recombinant GCK-GKRP HTRF binding, 60 min, with sorbitol-6-phosphate; series mostly up to 57.5 µM;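 note: 0% = DMSO with GCK present and -100% = DMSO wells lacking GCK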
How it was run: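 GST-GCK and FLAG-GKRP (5 nM each) were combined with 2 uM S6P in pH 7.1 Hepes/MgCl2/KCl/DTT buffer, then compound and anti-FLAG XL665/anti-GST K antibodies were added. After 60 min at room temperature, HTRF 665/615 nm emission was read.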

[4] = qHTS Assay for Identifying Gametocytocidal Compounds (AID 743244); note: potency is the fitted concentration of half-maximal effect;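 for max response: % is set by controls: 0 for no effect and ±100 for the full control effect; actives lower the fluorescent signal which means gametocytes are killed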; conditions: P. falciparum 3D7 stage III-V gametocytes, alamarBlue, 72 h; max response: stronger effect = lower value
How it was run: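 3D7 gametocytes, stages III–V, 20,000/well; cpd 72 h, 37 °C/5% CO2; + alamarBlue 24 h; fluor. Ex 525/Em 598.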

[5] = qHTS profiling of the MIPE4 collection as inhibitors of Plasmodium falciparum (3D7) proliferation (AID 743344; call rule not given here;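 note: scaled between DMSO vehicle wells and 0.29 µM artemisinin as full inhibition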); conditions: P. falciparum 3D7 in erythrocytes, SYBR Green DNA fluorescence, 72 h; at 28.5 µM (top of the series) unless noted
How it was run: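 Parasite DNA was quantified by SYBR Green I fluorescence (ex 485, em 535 nm) after overnight lysis in saponin/Triton buffer at room temperature. Cultures at 0.3% parasitemia and 2.5% hematocrit were first exposed to compound for 72 h at 37 C; signals were normalised to artemisinin (0.29 uM) and vehicle wells.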

Q: Which outcome [1] does the source give for `O=c1c(O)c(-c2cc(O)c(O)c(O)c2)oc2cc(O)cc(O)c12` here?
A: inactive

Q: What about the outcome [2] of the same molecule?
A: inactive

Q: What about the outcome [3] of the same molecule?
A: inactive

Q: What about the max response [4] of the same molecule?
A: 4.63% (inactive)

Q: What about the parasite growth, % of DMSO control [5] of the same molecule?
A: 93.5%

Q: What does the source list for `Nc1ccn([C@@H]2O[C@H](CO)[C@@H](O)C2O)c(=O)n1` (some centres not stated)?
A: outcome [1]: inactive; outcome [2]: inactive; outcome [3]: inactive; max response [4]: 0.0114% (inactive) and -8.34% (inactive); parasite growth, % of DMSO control [5]: 89.3%

Q: With `O=C(O)c1cccnc1Nc1cccc(C(F)(F)F)c1` as the molecule, how does the outcome [1] read?
A: inactive

Q: What about the outcome [2] of the same molecule?
A: inactive

Q: And the outcome [3]?
A: inactive

Q: And the max response [4]?
A: -9.57% (inactive) and 27.4% (inactive)

Q: And the parasite growth, % of DMSO control [5]?
A: 83.9%

Q: Which results are given for `CC(C)c1ccc2oc3nc(N)c(C(=O)O)cc3c(=O)c2c1`?
A: max response [4]: 20.5% (inactive); parasite growth, % of DMSO control [5]: 54.7%

Q: With `c1cnc2cc3c(cc2n1)C1CNCC3C1` as the molecule, how does the max response [4] read?
A: -11.9% (inactive)

Q: And the parasite growth, % of DMSO control [5]?
A: 94.7%

Q: Which max response [4] does the source give for `CC[C@]1(O)C[C@H]2CN(CCc3c([nH]c4ccccc34)[C@@](C(=O)OC)(c3cc4c(cc3OC)N(C=O)[C@H]3[C@@](O)(C(=O)OC)[C@H](OC(C)=O)[C@]5(CC)C=CCN6CC[C@]43[C@@H]65)C2)C1` here?
A: 24.7% (inactive)

Q: What about the parasite growth, % of DMSO control [5] of the same molecule?
A: 19.3%

Q: For `O=C(NC(Cc1cc(=O)[nH]c2ccccc12)C(=O)O)c1ccc(Cl)cc1` (configuration not stated), which max response [4] is on record?
A: 22.1% (inactive)

Q: What about the parasite growth, % of DMSO control [5] of the same molecule?
A: 88.9%

Q: What does the source list for `CCCOc1ccc2nc(NC(=O)OC)[nH]c2c1`?
A: max response [4]: -3.98% (inactive); parasite growth, % of DMSO control [5]: 82.7%

Q: With `COC(=O)C1=C(C)NC(C)=C(C(=O)OCCCN2CCC(c3ccccc3)(c3ccccc3)CC2)C1c1cccc([N+](=O)[O-])c1` (configuration not stated) as the molecule, how does the Potency [4] read?
A: 10 µM (active)

Q: And the parasite growth, % of DMSO control [5]?
A: 114%

Q: For `COc1c(O)cc2c(c1O)[C@@H]1O[C@H](CO)[C@@H](O)[C@H](O)[C@H]1OC2=O`, which max response [4] is on record?
A: 0.91% (inactive)

Q: What about the parasite growth, % of DMSO control [5] of the same molecule?
A: 92.9%

Q: Which max response [4] does the source give for `Cc1cc(=O)c2c(O)c3c(O)cc(=O)c4c3c3c(cc(O)c1c23)C(C)(C)C=4O` here?
A: -6.69% (inactive)

Q: And the parasite growth, % of DMSO control [5]?
A: 6.69%

Q: Which results are given for `COC1=C(OC)C(=O)C(CCCCCCCCCCO)=C(C)C1=O`?
A: max response [4]: -5.2% (inactive); parasite growth, % of DMSO control [5]: 61.7%

Q: With `CC(C)[C@H](N)C(=O)OCCOCn1cnc2c(=O)[nH]c(N)nc21` as the molecule, how does the max response [4] read?
A: 18.3% (inactive)

Q: What about the parasite growth, % of DMSO control [5] of the same molecule?
A: 102%

Q: What does the source list for `Cc1ccc(S(=O)(=O)NC(=O)NN2CC3CCCC3C2)cc1` (configuration not stated)?
A: max response [4]: 2.23% (inactive); parasite growth, % of DMSO control [5]: 14%

Q: What does the source list for `C=C(c1ccc(C(=O)O)cc1)c1cc2c(cc1C)C(C)(C)CCC2(C)C`?
A: max response [4]: 3.99% (inactive); parasite growth, % of DMSO control [5]: 70%

Q: Which results are given for `Cc1c(C(=O)NN2CCCCC2)nn(-c2ccc(Cl)cc2Cl)c1-c1ccc(Cl)cc1`?
A: max response [4]: 2.34% (inactive); parasite growth, % of DMSO control [5]: 6.76%

Q: Which max response [4] does the source give for `CN(C)CCc1c[nH]c2ccc(Cn3cncn3)cc12` here?
A: -0.403% (inactive)

Q: And the parasite growth, % of DMSO control [5]?
A: 89.2%

Q: Which max response [4] does the source give for `CCCCCCCCCCCCCCCCCCCCCCO` here?
A: 23% (inactive)

Q: And the parasite growth, % of DMSO control [5]?
A: 94.9%

Q: For `CC(=O)NC[C@H]1CN(c2ccc(N3CCOCC3)c(F)c2)C(=O)O1`, which max response [4] is on record?
A: 1.95% (inactive)

Q: And the parasite growth, % of DMSO control [5]?
A: 65.6%

Q: For `O=C(NCCO[N+](=O)[O-])c1cccnc1`, which max response [4] is on record?
A: -6.52% (inactive)

Q: What about the parasite growth, % of DMSO control [5] of the same molecule?
A: 102%

Q: For `CCOC(=O)c1c(C)n(C)c2ccc(O)cc12`, which max response [4] is on record?
A: 2.91% (inactive)

Q: What about the parasite growth, % of DMSO control [5] of the same molecule?
A: 93.9%

Q: For `N=C(N)c1ccc2cc(OC(=O)c3ccc(N=C(N)N)cc3)ccc2c1`, which max response [4] is on record?
A: 6.62% (inactive)

Q: What about the parasite growth, % of DMSO control [5] of the same molecule?
A: 6.93%

Q: With `O=C1CCc2ccc(OCCCCN3CCN(c4cccc(Cl)c4Cl)CC3)cc2N1` as the molecule, how does the max response [4] read?
A: 0.257% (inactive)

Q: What about the parasite growth, % of DMSO control [5] of the same molecule?
A: 29.7%

Q: What does the source list for `Cc1nccn1CC1CCc2c(c3ccccc3n2C)C1=O` (configuration not stated)?
A: max response [4]: -12.7% (inactive) and -3.64% (inactive); parasite growth, % of DMSO control [5]: 89.8%

Q: With `COC(=O)N[C@H](C(=O)N[C@@H](Cc1ccccc1)[C@@H](O)CN(Cc1ccc(-c2ccccn2)cc1)NC(=O)[C@@H](NC(=O)OC)C(C)(C)C)C(C)(C)C` as the molecule, how does the max response [4] read?
A: -11.7% (inactive)

Q: And the parasite growth, % of DMSO control [5]?
A: 7.5%

Q: With `Cc1cc2cc3c(C)cc(=O)oc3c(C)c2o1` as the molecule, how does the max response [4] read?
A: 13.8% (inactive)

Q: What about the parasite growth, % of DMSO control [5] of the same molecule?
A: 93%

Q: What does the source list for `O=C(O)CCNC(=O)c1ccc(N=Nc2ccc(O)c(C(=O)O)c2)cc1`?
A: max response [4]: 7.5% (inactive); parasite growth, % of DMSO control [5]: 57.4%

Q: What does the source list for `Cc1ncc([N+](=O)[O-])n1CC(C)O` (configuration not stated)?
A: max response [4]: 9.98% (inactive); parasite growth, % of DMSO control [5]: 94.7%

Q: For `O=P(O)(O)C(O)(Cn1ccnc1)P(=O)(O)O`, which max response [4] is on record?
A: 13.2% (inactive)

Q: What about the parasite growth, % of DMSO control [5] of the same molecule?
A: 103% [at 9.64 µM]

Q: For `N=C(N=C(N)N)N1CCOCC1`, which max response [4] is on record?
A: 0.738% (inactive)

Q: And the parasite growth, % of DMSO control [5]?
A: 106%

Q: With `CN(C)C(=O)COC(=O)Cc1ccc(OC(=O)c2ccc(N=C(N)N)cc2)cc1` as the molecule, how does the max response [4] read?
A: 10.2% (inactive)

Q: What about the parasite growth, % of DMSO control [5] of the same molecule?
A: 75%

Q: Which results are given for `CC(C)Oc1ccc2c(=O)c(-c3ccccc3)coc2c1`?
A: max response [4]: -8.04% (inactive) and -1.57% (inactive); parasite growth, % of DMSO control [5]: 75.9%

Q: For `CCOc1cc(CC(=O)N[C@@H](CC(C)C)c2ccccc2N2CCCCC2)ccc1C(=O)O`, which max response [4] is on record?
A: 1.56% (inactive)

Q: What about the parasite growth, % of DMSO control [5] of the same molecule?
A: 83.8%

Q: What does the source list for `CC1=C(C(=O)O)N2C(=O)[C@@H](NC(=O)[C@H](N)C3=CCC=CC3)[C@H]2SC1`?
A: max response [4]: -5.14% (inactive); parasite growth, % of DMSO control [5]: 79.3%
